Test results reported in PubChem BioAssay AID686978 (National Center for Advancing Translational Sciences (NCATS), 2013).
In all, about 420,000 compounds went through this assay and about 64,000 (15%) were called active. Not shown: some 27% with an inconclusive outcome. These entries were drawn from the full list. A number with no mark means an inactive call. Calls come from the whole dose curve; as a rule, active = well fitted inhibition curve with a large enough effect; inconclusive = small, poorly fitted or top-dose-only effect; inactive = flat fitted curve, though single readings scatter.

Test: qHTS for Inhibitors of human tyrosyl-DNA phosphodiesterase 1 (TDP1): qHTS in cells in absence of CPT; note: nearly all actives have a fitted effect of over 55% in size
Settings: DT40 Tdp1-/- hTDP1 cells, no CPT, ATP luminescence, 48 h; activity change, negative = growth inhibition: at 46.2 µM (top of the series)
Procedure, shortened: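 No-CPT arm: Tdp1-/-;hTDP1 DT40 cells (400/well) plus compounds, incubated ≥48 hr at 37 °C. Readout CellTiter-Glo luminescence.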
% is set by controls: 0 for no effect and ±100 for the full control effect; potency is the fitted concentration of half-maximal effect.

Row | Compound | activity change, negative = growth inhibition | Potency
1 | CC(NS(=O)(=O)c1ccc(OCC(=O)N2CCCC2)cc1)c1ccccc1 (stereo not drawn) | -0.332% | 
2 | CCOC(=O)N1CCN(C(=S)Nc2ccc(C)cc2C)CC1 | -0.122% | 
3 | Cc1ccc2c(c1)N(CC(=O)NCC1CCCO1)C(=O)CO2 (stereo not drawn) |  | inactive
4 | Cc1nnsc1C(=O)Nc1cccc(Cl)c1C | -1.62% | 
5 | O=C(Oc1ccccc1)c1ccc2nccnc2c1 | 2.88% | 
6 | CCc1ccc(NC(=O)c2cc(S(=O)(=O)N3CCCC(C)C3)cn2C)cc1 (stereo not drawn) | -0.723% | 
7 | Cc1ccc2c(O)c(Cc3ccccc3)c(=O)[nH]c2n1 | -11.8% | 
8 | O=C(O)c1[nH]c2ccccc2c1C(c1cccc(O)c1)c1c(C(=O)O)[nH]c2ccccc12 | 14.1% | 
9 | COc1ccc(S(=O)(=O)N2CCC(C(=O)N3CCCC3)CC2)cc1C | -17.4% | 
10 | COc1ccccc1/C=C/C(=O)OCC(=O)NC1CCCCCC1 | 1.73% | 
11 | CCCCC/C=C\C/C=C\CCCCCCCCCC(=O)O | 6.04% [at 4.12 µM] | 
12 | O=C(COC(=O)/C=C/c1ccc(OC(F)F)cc1)NC1CCCCC1 | -11% | 
13 | CCCCNC(=O)C[C@@H]1C[C@@]2(C(=O)OCC)CCC=C2N(Cc2ccco2)C1=O | -10.6% | 
14 | CCOC(=O)C(=CNNc1ccsc1C(=O)OC)C(=O)OCC |  | 10.3 µM (active)
15 | CCOc1ccc(CN2CCCN(C)CC2)cc1 | -0.758% | 
16 | CN(C)S(=O)(=O)c1ccc(N2CCCC2)c(C(=O)NCc2ccccc2)c1 | -10.8% | 
17 | Nc1[nH][nH]c(=O)c1N=Nc1ccc2c(c1)OCO2 | -21.6% | 
18 | COc1cccc(-c2nn(C)c3sc(C(=O)N4CCN(c5ccccc5)CC4)cc23)c1 |  | 23.1 µM (active)
19 | O=C(CSC1=Nc2ccccc2C2=NC(c3ccccc3)C(=O)N12)NCC1CCCO1 (stereo not drawn) | -10.2% | 
20 | NC(c1csc(NC(=O)Nc2cccc(C(F)(F)F)c2)n1)C1CCCCC1 (stereo not drawn) |  | 20.6 µM (active)
21 | Cc1ccc(OCC(=O)N/N=C/c2ccncc2)cc1 | -27.9% | 
22 | COc1ccc(C2Sc3ccccc3NC3=C2C(=O)c2ccccc23)c(OC)c1OC (stereo not drawn) |  | 1.84 µM (active)
23 | COC(=O)C1[C@H]2SC(C)(C)C(C(=O)OC)N2C(=O)N1Cc1nc2ccccc2s1 (stereo partly drawn) | -3.96% | 

Row | Compound | activity change, negative = growth inhibition | Potency
24 | CN1CCN(C(=O)Cn2c(C(F)(F)F)nc3ccccc32)CC1 | -1.67% | 
25 | Cc1cc(C(=O)NCC2Cc3cccc(-c4cncnc4)c3O2)c(C)o1 (stereo not drawn) |  | inactive
26 | CC(=O)Nc1ccc2nc(SCCOc3cc(C)cc(C)c3)sc2c1 |  | 16.4 µM (active)
27 | CCOC(=O)c1ccc(CSc2nnc3cc(C)c4ccccc4n23)cc1 |  | 20.6 µM (active)
28 | CC(=O)N/C(=C\c1ccc(F)cc1)C(=O)NC(Cc1ccccc1)C(=O)O (stereo not drawn) | 8.07% | 
29 | CCc1oc(-c2ccc(OC)cc2)c(C(=O)OCCCCCO)c1C(C)OCCO (stereo not drawn) |  | 16.4 µM (active)
30 | CC(C)N1C(=O)N(c2ccccc2)C(C)(O)CC1(C)C (stereo not drawn) | -9.56% | 
31 | COc1cc(C2C(C(=O)Nc3ccccc3OC)=C(C)Nc3ncnn32)ccc1O (stereo not drawn) | -2.28% | 
32 | O=C(/C=C/c1ccc(F)cc1)NCCNC(=O)/C=C/c1ccc(F)cc1 | 4.93% | 
33 | COc1ccc(N2CCN(C(=O)CSCc3nc(-c4ccccc4Cl)oc3C)CC2)cc1 |  | 16.4 µM (active)
34 | CCCCNC(=O)C[C@@H]1C[C@@]2(C(=O)OCC)CCC=C2N(Cc2cccc3ccccc23)C1=O |  | 16.4 µM (active)
35 | O=[N+]([O-])c1ccc(S(=O)(=O)N2CCN(c3nc(-c4ccccc4)nc4ccccc34)CC2)cc1 | -8.56% | 
36 | Fc1cccc(Cc2noc(CN3CCN(c4cnccn4)CC3)n2)c1 | -6.03% | 
37 | COc1cccc(OC)c1C(=O)Nc1ccc(N2CCCCC2)cc1 | -2.14% | 
38 | Cc1ccc(NC(=O)COc2ccc(/C=C3/NC(=O)NC3=O)cc2)cc1 | -8.92% | 
39 | Brc1ccc2ncnc(NCc3cccnc3)c2c1 |  | 20.6 µM (active)
40 | N#Cc1c(NC(=O)CCCl)sc2c1CCCCC2 |  | 18.4 µM (active)
41 | CCSC1=NCCN1S(=O)(=O)c1ccc(F)cc1 | -3.64% | 
42 | CC1CCN(C(=O)/C(=C\c2ccccc2F)NC(=O)c2ccccc2)CC1 | -22.6% | 
43 | Cn1c(=O)c(=O)n(C)c2cc(NC(=O)c3ccccc3Br)ccc21 | -6.28% | 
44 | CCNc1ncc2nc(CCc3ccccc3)c(=O)n(-c3ccc(OC)cc3)c2n1 | -21.2% | 
45 | CC(C)CN1CCNC(=O)C1CC(=O)N(C)CC1CCOCC1 (stereo not drawn) | -16.4% | 
46 | CCN(CC)S(=O)(=O)c1ccc2[nH]cc(C(=O)NCCc3ccccc3)c(=O)c2c1 |  | 14.6 µM (active)

Row | Compound | activity change, negative = growth inhibition | Potency
47 | CCN(CC)C(=O)N1CCN(C(=O)c2ccc(C)cn2)CC1 | -5.87% | 
48 | CCCN1CCc2nc(N3CCN(C)CC3)ncc2C1 | -13.9% | 
49 | O=C1NC(c2ccccc2)Cc2ccncc21 (stereo not drawn) | -29.1% | 
50 | Cc1cc(=O)oc(C)c1C(=O)NCc1ccc(F)cc1 | 1.68% | 
51 | CN(C)c1nc(Nc2ccc(Cl)c(Cl)c2)nc(N(C)C)n1 |  | 10.3 µM (active)
52 | COc1ccc(CCNC(=O)CCCCCNC(=O)N2CCn3c2nc2ccccc23)cc1OC | -26.2% | 
53 | Cc1cc(C)c(NC(=O)CN2CCOCCOCCOCCOCC2)c(C)c1 | -14.6% | 
54 | O=C(CCNS(=O)(=O)c1ccccc1C(F)(F)F)Nc1ccncc1 | 4.83% | 
55 | ClC1(Cl)CC1CSc1ncn[nH]1 (stereo not drawn) | 12.6% | 
56 | CC(C)NC(=O)C1(C)CCCCCN1C(=O)c1ccc(-c2ccccc2)cc1 (stereo not drawn) |  | 9.2 µM (active)
57 | NS(=O)(=O)c1ccc(CNC(=O)c2cc(S(=O)(=O)N3CCOCC3)ccc2N2CCCC2)cc1 | -12.6% | 
58 | Cc1ccc(C(NC(=O)N2CCCC2)C(Cl)(Cl)Cl)cc1F (stereo not drawn) |  | 20.6 µM (active)
59 | CC(C)(C)C1CCC(NC(=O)c2cnn3c2NC(=C2CC2)C=C3C(F)F)CC1 (stereo not drawn) |  | 7.94 µM (active)
60 | COc1ccc(OC)c(NC(=O)CSc2nc(N)c(-c3ccccc3)c(=O)[nH]2)c1 | 2.08% | 
61 | Cc1noc(C)c1C(=O)OCC(=O)N1CCN(S(=O)(=O)c2ccc3ccccc3c2)CC1 | -11.1% | 
62 | Cc1cccc(NC(c2cccc(F)c2)c2ccc3ccc(C)nc3c2O)n1 (stereo not drawn) |  | 5.8 µM (active)
63 | COC(=O)/C(C#N)=C/c1occc1C | 0.245% | 
64 | COc1cc(N2C(=O)c3ccccc3C2=O)c(Cl)cc1C(=O)OCC(=O)N1CCOCC1 | 4.59% | 
65 | COc1ccc(Cl)cc1C(=O)OCC(=O)NCc1cccs1 | 22.9% | 
66 | COc1ccccc1/C=N/N1CCN(Cc2ccccc2Cl)CC1 | 9.68% | 
67 | CCCCNC(=O)c1ccc(-n2c(=S)[nH]c3ccccc3c2=O)cc1 | -6.01% | 
68 | COc1ccccc1CC(=O)Nc1ccc(S(=O)(=O)N2CCCC2)cc1 | -1.81% | 
